Compound activity as filed in PubChem.
PolyA inh: yeast polyadenylation inhibition. S. cerevisiae SKY197-pL101 polyadenylation reporter, beta-gal luminescence; efflux-impaired pdr1/pdr3 knockout yeast; score 100 = 6 SD above DMSO. activity score, % at 12 µM. actives 0.02% (n = 300,000). AID 1875;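 active = lowest replicate activity score at least 50, where 100 means six control SD above control mean; inconclusive = lowest score under 50 but half or more replicates reach 50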;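 also: yeast exposed to compound for 9 h at 30 °C; higher score means more reporter readthrough which indicates perturbed polyadenylation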
ssDAF12 agonist: S. stercoralis DAF-12 activation, primary screen. HEK293 ssDAF-12/GRIP1 lit1-tk-luc reporter, luminescence; % of 3 µM dafachronic acid response. activation, % at 6.8 µM. actives 1% (n = 370,000). AID 652126;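 active = activation above the mean over all tested compounds plus 3 SD, cut at about 0.9% in these data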;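 also: 0% = DMSO-only wells and 100% = 3 µM delta7-dafachronic acid wells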
DAX1 inh-1: NR0B1 (DAX1) inhibition. AID 504766. HEK293 Gal4-DAX1 luciferase reporter, luminescence. actives 0.99% (n = 340,000). P51843. inhibition, % at 6.75 µM;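 active = inhibition above the mean over all tested compounds plus 3 SD, cut at about 4.2% in these data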;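 also: 0% = DAX1-transfected cells with DMSO and 100% = empty-vector control cells with DMSO; inhibition shows as a rise in luminescence from relieved DAX1 repression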
Target sequence (P51843 207-470 limits assumed): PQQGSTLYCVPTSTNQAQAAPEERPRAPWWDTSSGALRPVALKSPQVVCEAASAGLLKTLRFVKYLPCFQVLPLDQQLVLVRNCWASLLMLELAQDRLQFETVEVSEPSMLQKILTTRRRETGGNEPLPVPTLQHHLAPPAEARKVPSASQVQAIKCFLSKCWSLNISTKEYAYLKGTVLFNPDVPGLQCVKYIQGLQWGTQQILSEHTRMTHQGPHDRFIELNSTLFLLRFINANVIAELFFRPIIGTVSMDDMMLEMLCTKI
DAX1 inh-2: blocks DAX1 repression of SF-1 activated StAR promoter. inhibition, % at 6.8 µM. HEK293T StAR-luciferase reporter, SF-1/DAX-1 repression relief. actives 1.1% (n = 370,000);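 active = inhibition above the mean over all tested compounds plus 3 SD, cut at about 3.6% in these data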;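 also: 0% = DAX-1 cells with DMSO and 100% = cells lacking DAX-1 with DMSO; higher inhibition means more luminescence from relief of DAX-1 repression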
hcDAF12 agonist: activators of H. contortus DAF-12 nuclear receptor; activation, % at 6.8 µM; AID 652067; HEK293 hcDAF-12 lit1-tk-luc reporter, luminescence; 0% DMSO, 100% Δ7-dafachronic acid; actives 1.4% (n = 370,000);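 active = activation above the mean of all tested compounds plus 3 SD, cut at about 5.5% in these data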;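 also: 100% = response to 3 µM Δ7-dafachronic acid high control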
hgDAF-12 ag: agonists of H. glycines DAF-12 nuclear receptor | activation, % at 6.8 µM | actives 1.8% (n = 370,000) | HEK293 GAL4-hgDAF12 UAS-luciferase reporter, agonist luminescence; normalized to butyrate control;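 active = activation above a cutoff set at the mean of all screened compounds plus 3 SD, cut at about 10% in these data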;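 also: 0% = DMSO wells and 100% = sodium butyrate wells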
Starred values were filed as active, the others as inactive; ? = inconclusive; . = no result given. Hits are enriched below; roughly 4.1% of the tested compounds scored in any of these assays.

SMILES | PolyA inh | ssDAF12 agonist | DAX1 inh-1 | DAX1 inh-2 | hcDAF12 agonist | hgDAF-12 ag
CNc1nnc(-c2ccc(OC)cc2)s1 | 6 | -1 | 5.3* | 2 | 2 | 11*
CCOC(=O)c1cccc(C(=O)OCC)n1 | 17 | -1 | 1 | 0 | -1 | -1
O=C(N[C@H](C(=O)N1CCC[C@H]1C(=O)NC1CCCC1)C1CCCCC1)c1ccco1 | . | -1 | . | 0 | -1 | 2
COC(=O)[C@]12CCCCC=C1N(Cc1ccc(OC)cc1)C(=O)[C@@H]2CC(=O)NCCCN1CCCC1=O | . | -1 | . | -1 | 0 | -1
O=C(NC1=NCCS1)c1ccc(Cl)cc1 | 4 | 0 | 1 | 2 | 5.7* | 9
Cc1ccc([C@H](C)NC(=O)C2=C(N)N(S(=O)(=O)c3ccc(C)cc3)C(C(=O)c3ccccc3)C2c2ccccc2Cl)cc1 (stereo not given in full) | . | -2 | . | . | -2 | -4
CCN(CCN1CCCC1)C(=O)c1cc(COc2ccccc2SC)on1 | -5 | -1 | 1 | 0 | 3 | 1
O=C(c1nc2ncccn2n1)N1CCN(c2ccc(F)cc2)CC1 | -3 | -1 | 2 | 0 | 0 | -1
CCCc1nc2ccc(Cl)cn2c1Cc1ccsc1 | . | 1.0* | . | 0 | 1 | -1
N=c1oc2ccc3ccccc3c2cc1-c1nc(-c2ccccc2)cs1 | -3 | 0 | 1 | 1 | 6.2* | 1
COc1ccc2[nH]c3c(c2c1)CCNC3=O | -6 | -2 | 1 | 0 | 1 | 11*
CC(C)CN1C(=O)C[C@]2(C(=O)N(C)c3ccc(NS(=O)(=O)C4CCCCC4)cc32)C1c1ccccc1 (stereo not given in full) | . | -1 | . | 0 | -2 | 3
COc1ccc(-c2nc(SC)n(S(=O)(=O)c3ccccc3)n2)cc1 | -9 | 1.0* | 0 | 1 | 0 | 5
O=C(O)c1ccc2c(c1)N(Cc1ccc(F)cc1)C(=O)c1ccccc1S2 | 8 | -2 | 5.0* | 1 | -2 | -2
O=C(Nc1ccccc1C(=O)NC(Cc1c[nH]c2ccccc12)C(=O)O)c1ccco1 (stereo not given) | -4 | 1.4* | 1 | 0 | 2 | 4
O=C1N2CCc3ccccc3C2CS(=O)(=O)N1CCc1ccccc1 (stereo not given) | . | 0 | . | 1 | 1 | 8
COc1cc(NC(=O)C2CCCN(S(=O)(=O)c3ccc(C)c(C)c3)C2)cc(OC)c1 (stereo not given) | . | -2 | . | 0 | -4 | 4
CCOc1ccc(S(=O)(=O)N2CCOCC2)cc1NC(=O)CN1C(=O)NC(C)(c2ccccc2)C1=O (stereo not given) | 9 | -1 | 0 | 2 | 0 | -1
c1ccc(CNc2cncnc2)cc1 | 7 | 1.1* | 0 | 0 | 1 | -2
Cc1cc(N/C=C(\C#N)S(=O)(=O)c2ccc(Cl)cc2)nc(C)n1 | 8 | -1 | 4.2* | 0 | 0 | 2
CCC(C)(C(=O)NC1CCCCC1)N(Cc1cccs1)C(=O)c1ccccn1 (stereo not given) | 3 | -1 | 1 | 0 | 0 | -2
ON=C1c2ccccc2-c2ccccc21 | -4 | -1 | 1 | 1 | 2 | 4
COc1ccc(/C(C)=N/Nc2nc3ccccc3nc2C)cc1 | 9 | 1.1* | 4 | 0 | 5.8* | 3
Cn1[nH]c2c(c1=O)[C@H](c1ccc(F)cc1)O[C@H](CCc1ccccc1)C2 | . | -1 | . | -1 | 0 | -1
COc1ccc2c(c1)[C@@]1(NCCc3c1[nH]c1ccc(OC)cc31)C(=O)N2C | . | 0 | . | 2 | 2 | -2
Cc1nnsc1C(=O)NC1CCCc2c1cnn2-c1ccc(C(C)(C)C)cc1 (stereo not given) | 2 | -2 | -3 | -5 | -4 | -7
O=C(NCc1ccccc1)[C@@H]1CCCN1C(=O)[C@H]1CCCN1C(=O)c1ccc(F)cc1F | . | -1 | . | 1 | 1 | -2
c1ccc(-c2cccc(CNc3nc(-c4ccccn4)nnc3-c3ccccc3)c2)cc1 | . | -1 | . | . | -3 | -11
Cc1ccc(C)n1NC(=O)c1ccccc1O | 8 | 1.4* | 2 | 3 | 4 | 4
CC(C)C[C@H](NC1(C(=O)NC2CCCCC2)CCN(C)CC1)C(=O)NCC(c1ccccc1)c1ccccc1 | . | -1 | . | . | 1 | 3
